JMJD2A Tudor inh: qHTS Assay for Inhibitors of JMJD2A-Tudor Domain; Lysine-specific demethylase 4A (Homo sapiens), O75164; AlphaScreen JMJD2A-Tudor / H3K4me3 peptide binding; Potency, µM (series often up to 114 µM), for inactives: at the highest dose activity change, negative = inhibition, usual class: inhibitors; 390,000 compounds, 4.4% hits; also: % is scaled to controls: 0 for no effect and ±100 for the full control effect; nearly all actives have a fitted effect of over 50% in size
L3MBTL1 inh: qHTS Assay for the Inhibitors of L3MBTL1; Lethal(3)malignant brain tumor-like protein 1 (Homo sapiens), Q9Y468; AlphaScreen L3MBTL1–H3K9me1 peptide binding; Potency, µM (doses to about 57.1 µM), without a hit: top-dose activity, negative = inhibition, usual class: inhibitors; 230,000 compounds, 0.66% hits; AID 485360, 2010; also: % is scaled to controls: 0 for no effect and ±100 for the full control effect; nearly all actives have a fitted effect of over 60% in size
Target sequence (Q9Y468 whole entry, looked up): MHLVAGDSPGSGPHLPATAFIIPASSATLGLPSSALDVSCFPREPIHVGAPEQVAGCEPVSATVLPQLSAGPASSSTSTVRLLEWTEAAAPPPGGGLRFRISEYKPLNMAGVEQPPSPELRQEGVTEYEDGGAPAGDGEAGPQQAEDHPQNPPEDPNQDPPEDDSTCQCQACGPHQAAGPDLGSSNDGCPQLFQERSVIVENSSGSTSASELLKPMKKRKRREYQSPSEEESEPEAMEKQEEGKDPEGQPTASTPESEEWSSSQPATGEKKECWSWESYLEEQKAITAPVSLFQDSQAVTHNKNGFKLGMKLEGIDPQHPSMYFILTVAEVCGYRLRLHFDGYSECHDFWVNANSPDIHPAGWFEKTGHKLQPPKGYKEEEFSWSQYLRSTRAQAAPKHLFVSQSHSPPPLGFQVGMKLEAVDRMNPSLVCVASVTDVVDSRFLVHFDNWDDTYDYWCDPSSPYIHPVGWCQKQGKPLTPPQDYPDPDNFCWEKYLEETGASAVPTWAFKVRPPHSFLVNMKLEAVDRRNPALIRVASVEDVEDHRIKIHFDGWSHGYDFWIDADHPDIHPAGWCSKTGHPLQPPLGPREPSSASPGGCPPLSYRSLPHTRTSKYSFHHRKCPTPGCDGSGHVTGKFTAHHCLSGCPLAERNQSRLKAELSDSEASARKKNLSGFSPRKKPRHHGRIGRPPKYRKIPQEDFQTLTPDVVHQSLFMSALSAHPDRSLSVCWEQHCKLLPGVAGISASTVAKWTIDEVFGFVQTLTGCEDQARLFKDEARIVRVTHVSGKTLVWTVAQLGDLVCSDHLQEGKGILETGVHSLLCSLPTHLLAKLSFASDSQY
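Displacement of a biotinylated histone H3(1-15) peptide monomethylated at Lys9 (75 nM) from L3MBTL1 (50 nM) was measured by AlphaScreen after a 30 min room-temperature compound incubation; cefsulodin titration served as intraplate control.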
BAZ2B inh: qHTS Assay for Inhibitors of BAZ2B | Bromodomain adjacent to zinc finger domain protein 2B (Homo sapiens), Q9UIF8 | AlphaScreen BAZ2B-H3K14Ac peptide displacement | Potency, µM (highest dose often 114 µM), inactives show at the highest dose activity change, negative = inhibition, most hits filed as inhibitors | 360,000 compounds, 4.4% hits; also: % is scaled to controls: 0 for no effect and ±100 for the full control effect; nearly all actives have a fitted effect of over 60% in size
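BAZ2B (50 nM) with biotin-H3(5-23)K14Ac peptide (50 nM) in PBS pH 7.4, 0.01% Tween-20, preformed 30 min, then compound 30 min at room temperature; top concentration 110uM. AlphaScreen streptavidin donor/nickel chelate acceptor beads (10 ug/mL final), 20 min dark, signal read.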
G9a block: qHTS Assay for Inhibitors of Histone Lysine Methyltransferase G9a; AID 504332, 2011; G9a H3K9 monomethylation, AlphaScreen, 2 h; Potency, µM (series often up to 102 µM), inactives show at the top dose activity, negative = inhibition, actives largely listed as inhibitors; 350,000 compounds, 8.8% hits; also: % is scaled to controls: 0 for no effect and ±100 for the full control effect; nearly all actives have a fitted effect of over 75% in size
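Signal arises when biotinylated H3K9 peptide, once monomethylated, bridges streptavidin donor and antibody-captured acceptor beads. Enzyme at 20 nM was preincubated 15 min with test compounds; peptide 500 nM and SAM 20 uM then reacted for 2 h.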
HP1b chromo inh: HTS for Inhibitors of HP1-beta Chromodomain Interactions with Methylated Histone Tails; AlphaScreen HP1-beta / biotin-H3K9me3 peptide binding; Potency, µM (titrated, usually from 114 µM), without a hit: at the top dose activity change, negative = inhibition, hits mostly inhibitors; 390,000 compounds, 0.56% hits; AID 540317, 2011; also: nearly all actives have a fitted effect of over 70% in size
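AlphaScreen: HP1-beta (50 nM) preformed 30 min with biotin-H3(1-18)K9me3 peptide (50 nM) in PBS pH 7.4, 0.01% Tween-20. Compound added for 30 min at RT, then streptavidin donor/nickel chelate acceptor beads (10 ug/mL) for 30 min.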
* hit, by the source's call; ? = inconclusive; . = no result given; [ ] = another dose, or the depositor's remark. Most compounds without a hit are left out; they make up all but 11% or so of the library. Calls follow the shape of the dose curve; as a rule, active = well fitted inhibition curve with a large enough effect; inconclusive = small, poorly fitted or top-dose-only effect; inactive = no such curve, though single readings can be large or run the other way. Potency is read from the fitted curve at half-maximal effect.

SMILES | JMJD2A Tudor inh | L3MBTL1 inh | BAZ2B inh | G9a block | HP1b chromo inh
CCc1ccc(NC(=O)C2CCCN(S(=O)(=O)c3ccc4c(c3)oc(=O)n4C)C2)cc1 (centres undefined) | 1% | . | 0% | 2%[59 µM] | 53%
COc1ccc(CN(C)c2ccc(-c3nc(C)no3)cc2[N+](=O)[O-])cc1 | -21% | . | -15% | -5%[59 µM] | 23%
O=C(Nc1nc(=O)c2ccccc2s1)c1ccc(Cl)cc1 | -17%[11.4 µM] | -2% | -19% | 4µM* | 27%
C[C@@]12CC[C@@H]3c4ccc(O)cc4CC[C@H]3[C@H]1CC[C@H]2O | . | . | . | -4%[21.5 µM] | .
CN(C)c1ccc(CNC(=O)CCCN2C(=O)CCn3nc(-c4cccn4C)cc32)cc1 | ? | . | 40µM* | ? | -3%[57 µM]
COc1cccc(NC(=O)C2CCN(S(=O)(=O)c3ccc4c(c3)C(C)(C)C(=O)N4C)CC2)c1 | -21% | -9% | 2% | . | 35%
O=c1c2ccccc2nc2n1-c1ccccc1CCC2 | -10% | 0% | -9% | -5%[12.7 µM] | 44%
CS(=O)(=O)c1ccc2nc(N)sc2c1 | 5% | -5% | -4% | ? | 26%
CC1CCN(CCNC(=S)Nc2ccc(Cl)cc2)CC1 | -7%[57.1 µM] | -3% | 1% | 45µM* | 36%
COc1ncc2nc(-c3ccc(F)cc3)c(=O)n(C3CC3)c2n1 | . | . | . | 8%[0.501 µM] | .
COc1cc2c(=O)c(C(=O)c3ccc(F)cc3)cn(Cc3cccc(F)c3)c2cc1OC | -15% | . | -24% | 9%[59 µM] | 23%
O=C(CSCc1cccc(F)c1)NCc1ccccc1 | -2% | . | -2% | 30% | 20%
Cc1ccsc1S(=O)(=O)N1CCCC(CCC(=O)NCc2ccccc2F)C1 (centres undefined) | -16% | 0% | -16% | 79µM* | 57%
CC1CCN(S(=O)(=O)c2ccc3nc(NCc4ccc(N(C)C)cc4)ccc3c2)CC1 | 14µM* | . | 35µM* | 10µM* | ?
COc1ccc(NC(=O)C(c2cc3c(cc2[N+](=O)[O-])OCO3)N(C)Cc2ccccc2)cc1 (centres undefined) | ? | -6% | ? | 79µM* | ?
CC1Cc2cc(/C(O)=C3/C(=O)C(=O)N(CCCn4ccnc4)C3c3ccncc3)ccc2O1 (centres undefined) | -23% | 6% | ? | . | 33%
CC1(C)CC(=O)C(C(c2ccccc2F)C2C(=O)CC(C)(C)CC2=O)C(=O)C1 | -11% | 3% | -1% | . | 60%
O=C(CSc1nc2ncccc2[nH]1)c1cccc([N+](=O)[O-])c1 | -27% | -5% | 7% | 40µM* | 9%
Cc1ccc(C(=O)CSc2nnc(-c3cccs3)n2C)o1 | -1% | . | 9% | 50µM* | 38%
CN(C)c1ccc(NC(=O)Cn2c(SCc3ccc(F)cc3)nc3ccncc32)cc1 | ? | . | ? | 6.3µM* | 2%
COc1ccc(-c2ccc(=O)n(CC(=O)NCc3ccco3)n2)cc1 | ? | -10% | ? | ? | 0%
COc1ccc(-c2ccc(C(=O)O)o2)c([N+](=O)[O-])c1 | -6% | -8% | ? | 56µM* | 17%
COc1cccc(-n2c(CN3CCN(c4cccc(C)c4)C(C)C3)nc3ccc([N+](=O)[O-])cc3c2=O)c1 (centres undefined) | ? | -3% | -38% | 9%[59 µM] | -13%
COc1ccccc1OCC(=O)/C=C1/N(C)c2ccccc2C1(C)C | 10% | -29% | 14% | -8% | 23%
Fc1ccccc1NC(=S)NCc1ccc2c(c1)OCO2 | -6%[57.1 µM] | 3% | -2% | 19%[59 µM] | 58%
S=C(Nc1ccc2nc(-c3ccccn3)c(-c3ccccn3)nc2c1)N1CCCCC1 | 3% | 3% | -18% | -4% | 67%
OCCN(Cc1ccccc1)Cc1ccc(C(F)(F)F)cc1 | 7.9µM* | . | ? | 28µM* | 16µM*
